# Shown are actives, neighbours in structure and some others; about 1.8% of the full set was active somewhere.
# PAD4 inh: inhibitors of human PAD4; recombinant PAD4, RCA probe fluorescence polarization; inhibition, % at 6.36 µM; actives 0.41% (n = 330,000); AID 485272;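 active = percent inhibition above a cutoff equal to the mean of all tested compounds plus 3 SD, cut at about 15% in these data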;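 note: 0% = PAD4 with RCA probe and DMSO and 100% = probe without PAD4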
# LYPLA2 inh: LYPLA2 (human) inhibition in PME1 counter-screen | inhibition, % at 5.9 µM | actives 0.38% (n = 320,000) | AID 2177 | recombinant LYPLA2, FP-Rh probe fluorescence polarization;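 active = inhibition above the screen-wide mean plus 3 SD, limit set per campaign, cut at about 26% in these data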;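 note: 0% = LYPLA2 with DMSO and 100% = wells lacking LYPLA2 enzyme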
# LYPLA1 counter: blocks human lysophospholipase 1, a PME1 counter-screen. O75608. recombinant LYPLA1, FP-Rh probe fluorescence polarization. inhibition, % at 5.9 µM. actives 0.16% (n = 320,000). AID 2174;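 active = inhibition above the mean of all tested compounds plus 3 SD, set per campaign, cut at about 14% in these data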;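 note: inhibitors block serine hydrolase probe labeling of LYPLA1 so polarization falls; 0% = enzyme with DMSO and 100% = wells lacking LYPLA1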
# Target sequence (O75608 whole entry, looked up): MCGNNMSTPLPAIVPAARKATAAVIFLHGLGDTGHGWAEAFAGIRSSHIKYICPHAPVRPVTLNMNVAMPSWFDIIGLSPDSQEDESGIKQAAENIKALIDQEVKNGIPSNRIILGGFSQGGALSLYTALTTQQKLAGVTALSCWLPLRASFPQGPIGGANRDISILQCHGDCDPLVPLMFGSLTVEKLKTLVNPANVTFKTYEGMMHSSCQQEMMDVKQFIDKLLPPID
# GSTO1 counter: blocks human GSTO1 in RBBP9 counter-screen. inhibition, % at 5.96 µM. actives 1.1% (n = 300,000). recombinant GSTO1, activity-based probe fluorescence polarization. P78417. AID 1974;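 active = inhibition above the campaign mean inhibition plus 3 SD, cut at about 35% in these data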;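 note: 0% = GSTO1-1 with DMSO and 100% = wells lacking GSTO1-1 enzyme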
# Target sequence (P78417 whole entry, looked up): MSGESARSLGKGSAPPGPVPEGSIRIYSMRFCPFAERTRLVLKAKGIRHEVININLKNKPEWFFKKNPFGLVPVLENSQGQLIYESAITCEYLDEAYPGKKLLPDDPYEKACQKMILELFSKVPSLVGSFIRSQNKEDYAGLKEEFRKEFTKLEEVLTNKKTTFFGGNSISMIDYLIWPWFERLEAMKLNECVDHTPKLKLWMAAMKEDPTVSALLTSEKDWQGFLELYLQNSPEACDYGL
# Fam108B inh: counter-screen for RBBP9 inhibitors: inhibitors of mouse Fam108B; inhibition, % at 9.51 µM; AID 1947; recombinant Fam108B, FP-Rh probe fluorescence polarization; actives 0.33% (n = 300,000);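 active = inhibition above the screen mean inhibition plus 3 SD, computed separately per campaign, cut at about 18% in these data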;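 note: inhibitors lower polarization as less probe binds the enzyme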
# PME-1 inh: blocks human protein phosphatase methylesterase 1. recombinant PME-1, FP-Rh probe fluorescence polarization. inhibition, % at 5.9 µM. Q9Y570. actives 0.53% (n = 320,000);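 active = inhibition above the campaign mean of all compounds plus 3 SD, cut at about 26% in these data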;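 note: competitive labeling of PME-1 active site by serine hydrolase directed probe; 0% = PME-1 with DMSO and 100% = wells lacking PME-1 enzyme; inhibitors block probe labeling so polarization falls and inhibition rises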
# * marks the source's active call; other numbers are inactive results; / = no result given.
SMILES,PAD4 inh,LYPLA2 inh,LYPLA1 counter,GSTO1 counter,Fam108B inh,PME-1 inh
Cc1cc([N+](=O)[O-])ccc1-c1ccc(C2Nc3ccccc3C(=O)N2O)o1 (stereo unspecified),1.8,-6.9,-6.7,-26.7,-1.0,37.0*
CC(C)c1ccc(NS(=O)(=O)c2ccc3[nH]cc(C(=O)N4CCC(C(N)=O)CC4)c(=O)c3c2)cc1,-4.9,-11.0,-0.1,55.2*,-1.7,-1.9
COc1ccc2[nH]c3c(c2c1)CCN1C(=O)N([C@@H](C)C(=O)NC2CCN(Cc4ccccc4)CC2)C(=O)[C@]31C,-0.4,7.9,1.6,-5.4,0.5,-1.6
Cc1cccc(NC2=C(NCCO)C(=O)c3ccccc3C2=O)c1,-3.1,22.5,1.5,42.5*,6.4,19.1
COc1cc(O)ccc1/C=N/NC(=O)c1ccc([N+](=O)[O-])cc1,-1.1,3.2,5.1,10.8,-2.6,-1.5
ClCC1=Nc2cccc3cccc(c23)N1,2.0,-2.1,0.7,55.1*,3.8,0.6
CC(C)(C)c1ccc(OCC(=O)NNC(=S)NC(=O)c2ccccc2[N+](=O)[O-])c(Br)c1,-6.7,26.7*,3.9,5.2,3.5,2.5
COc1cc(OC)cc(C(=O)N2CC(=O)Nc3ccccc32)c1,-1.6,5.6,3.0,-3.6,-3.9,-0.9
CCCCCCC(=O)N1CCC(c2nc3c(nnn3Cc3ccccc3Cl)c(=O)[nH]2)CC1,-1.7,38.5*,6.9,-2.8,-3.4,26.8*
CCCCOC(=O)CSC1=C(C#N)C(c2ccccc2OCC)C(C#N)C(=O)N1 (stereo unspecified),-1.0,-2.8,-3.7,10.1,5.6,2.8
COc1cccc(NC(=O)CN(C)C(C)C(=O)N2CCCC2)c1 (stereo unspecified),-3.9,3.7,3.3,/,/,4.2
Nc1nnc(SCC(=O)OCC(=O)Nc2ccccc2)s1,-2.9,7.2,-3.8,0.3,-1.6,-0.3
CCn1c2ccccc2c2cc(NC(=O)c3ccccc3[N+](=O)[O-])ccc21,1.9,-4.4,-0.6,0.6,12.9,30.4*
Nc1c(C(=O)Nc2cccc(C(=O)O)c2)sc2nc3c(cc12)CCCC3,-0.4,0.8,-2.0,-2.7,5.2,26.3*
CC(c1ccco1)N(C(=O)c1ccccc1NS(=O)(=O)c1ccc(Cl)c([N+](=O)[O-])c1)c1ccccn1 (stereo unspecified),-2.2,-2.9,-0.7,53.8*,1.9,-3.7
CCOc1ccc(NS(=O)(=O)c2ccc3[nH]cc(C(=O)N(CC)CC)c(=O)c3c2)cc1,-0.1,2.8,1.8,36.1*,0.5,-4.5
COc1cc(C(=O)N(C)CCOc2ccccc2)ccc1OCC(=O)Nc1cccc(C(F)(F)F)c1,6.1,2.1,0.3,-1.8,-0.5,0.6
CCOC(=O)N1CCN(c2cc(NCCC(=O)O)c3c4c(onc24)-c2ccccc2C3=O)CC1,6.8,-2.8,1.6,59.8*,6.2,16.0
CC(C)(C)OC(=O)C[C@H]1C/C=C\C[C@H](CC(=O)N(CCO)Cc2ccccc2)C(=O)N[C@@H](c2ccccc2)COC1=O,-3.3,/,/,/,/,/
C/C(N)=N\S(=O)(=O)c1ccc(Cl)cc1,-2.2,3.2,-1.9,35.6*,-1.6,-1.9
O=C(O)CSc1nnc(-c2ccccc2)c(-c2ccccc2)n1,-4.5,1.8,0.0,5.0,-1.3,2.3
CC(NC(=O)CCl)c1ccc(Cl)c(Cl)c1 (stereo unspecified),-3.2,8.6,0.7,96.4*,1.3,3.8
Nc1c(N=Nc2ccccc2F)c(=O)[nH]n1-c1ccccc1,6.0,0.7,-0.5,1.7,10.0,35.7*
Cc1ccc(C(=O)CSC2=C(C#N)C(c3ccco3)C3=C(CCCC3=O)N2)cc1 (stereo unspecified),-1.4,1.6,-0.6,-3.5,-1.5,32.3*
CC(=O)C1=C(c2ccccc2)NC(=S)NC1c1cc(Cl)c(OC(C)C)c(Cl)c1 (stereo unspecified),-6.3,-10.8,-11.0,-10.2,-10.8,-10.1
SMILES,PAD4 inh,LYPLA2 inh,LYPLA1 counter,GSTO1 counter,Fam108B inh,PME-1 inh
CN1CCN(c2cc(N3CCN(C(=O)c4ccco4)CC3)c3c4c(onc24)-c2ccccc2C3=O)CC1,-3.8,0.7,0.7,17.0,7.1,10.7
COc1ccc(CN(CCN(C)C)c2ccccn2)cc1,-5.0,-2.7,1.0,-5.6,0.4,2.7
COc1ccccc1NC(=O)COC(=O)c1ccc([N+](=O)[O-])s1,-3.8,8.5,3.7,33.9,5.0,-1.5
CCNC(=S)Nc1cccc(S(=O)(=O)NC2=NCCC2)c1,-5.0,1.8,-4.5,-2.1,-3.2,2.1
Cc1ccc2cc(C#N)c(SCc3nnc(-c4ccccc4[N+](=O)[O-])o3)nc2c1,1.7,-8.0,-5.3,2.9,3.8,34.7*
O=C(CN1C(=O)c2ccccc2C1=O)c1ccccc1,-7.3,6.4,0.0,10.1,-5.1,2.8
CN(C)C=Nc1ccc2nc3c(cc2c1)[nH]c1ccccc13,-8.6,7.8,-0.9,25.5,10.9,9.2
COC(=O)C1=C(C(=O)OC)[C@]2([C@H]3CCCCN[C@@H](Cc4ccccc4)C(=O)N3Cc3ccccc3)C=C[C@H]1O2,-1.5,/,/,/,/,/
Cc1ccc(C(=O)OCC(=O)NC(C)c2ccccc2)s1 (stereo unspecified),-0.8,/,/,/,/,/
C=CCn1c(=O)c2ccccc2n2c(SCC(=O)c3ccccc3)nnc12,-3.4,-0.6,-1.7,35.9*,-2.6,1.9
O=C(O)c1ccc(-c2nc(-c3ccccc3)c(-c3cccs3)[nH]2)cc1,0.8,3.9,2.6,-2.2,4.1,10.8
O=c1[nH][nH]c(-c2ccccc2O)c1C(C[N+](=O)[O-])c1ccccc1 (stereo unspecified),-8.1,0.8,1.2,28.9,1.4,-2.0
Cc1ccccc1OCC(=O)NC(=S)Nc1cccc2cc(O)ccc12,-4.0,-8.1,-7.9,5.4,-0.6,28.4*
COC(=O)CSc1nc2cc(C)ccc2cc1C#N,-12.3,1.1,-3.6,-1.5,-4.7,2.6
COc1ccc(N2CCN(C(=O)c3ccc(COc4ccc5c(C)cc(=O)oc5c4)cc3)CC2)cc1,-4.2,63.1*,3.6,0.0,8.5,0.8
COC/C=C/C1=CC2=CC(=O)C(C)(OC(=O)c3cnc4ccccc4n3)C(=O)C2=CN1C1CCCCC1 (stereo unspecified),0.2,-3.5,-5.0,35.5*,10.0,3.4
Cc1ccc(S(=O)(=O)NN2C(=O)/C(=C/c3cccs3)SC2=S)cc1,-9.1,-4.8,-2.0,37.0*,-1.1,-2.0
O=C(N/N=C/c1c(O)ccc2ccccc12)c1ccc[n+](CCO)c1,2.4,-2.9,-4.0,43.8*,-4.5,-1.2
C=CCc1ccccc1OCC(=O)NNC(=S)NCc1ccccc1,-5.8,2.4,4.7,0.9,1.6,0.9
